Results: PubChem BioAssay (Tox21)
Results filed as inconclusive are left out. Calls of active or inactive are those of the source. Unless noted, calls come from the whole dose curve; as a rule, active = well fitted curve in the direction sought with a large enough effect in the repeat runs; inconclusive = weak or mixed curves; inactive = no such curve, though single readings can be large; an effect the other way counts as inactive or inconclusive.

Key:
[1] = target: Aryl hydrocarbon receptor (Homo sapiens) (UniProt P35869); assay: qHTS assay to identify small molecule that activate the aryl hydrocarbon receptor (AhR) signaling pathway (AID 743085);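 note: HG2L7.5c1 human HepG2 liver cells with stably integrated DRE-driven firefly reporter; series mostly up to about 70 µM; nearly all actives have a fitted effect of over 15% in size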
Outline: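 Stably transfected human liver carcinoma cells (HG2L7.5c1; 20 DRE-firefly luciferase) were incubated 5 h, dosed, and kept 24 h at 37C. Agonism was scored from increased luciferase luminescence.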

[2] = qHTS assay to identify small molecule that activate the aryl hydrocarbon receptor (AhR) signaling pathway - cell viability counter screen (AID 743086);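 note: HepG2 liver cells carrying the AhR DRE luciferase reporter; series mostly up to about 70 µM; nearly all actives have a fitted effect of over 45% in size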
Outline: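 Cytotoxicity counter screen: CellTiter-Fluor signal (30 min, 37 C) in 4000 HepG2 cells/well carrying the DRE-luciferase reporter, following 24 h compound exposure at 37 C.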

[3] = target: Peroxisome proliferator-activated receptor gamma (Homo sapiens) (UniProt P37231); assay: qHTS assay to identify small molecule agonists of the peroxisome proliferator-activated receptor gamma (PPARg) signaling pathway (AID 743094; active = well fitted activation curve with a large enough effect in the signal ratio in the repeat runs, not every such curve was filed as active; the % refers to the signal ratio)
Outline: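 Fluorescence-based beta-lactamase readout in HEK293H PPARg UAS-bla cells after 17 h compound exposure (37C) and 1 h B/G FRET substrate incubation at room temperature.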

[4] = target: Peroxisome proliferator-activated receptor gamma (Homo sapiens) (UniProt P37231); assay: qHTS assay to identify small molecule antagonists of the peroxisome proliferator-activated receptor gamma (PPARg) signaling pathway (AID 743191; calls by dose curve; note: series mostly up to about 63 µM; nearly all actives have a fitted effect of over 30% in size)
Outline: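 Beta-lactamase reporter under UAS control in HEK293H PPARg-bla cells; compound treatment 17 h at 37C. Read-out: fluorescence intensity after 1 h room-temperature incubation with LiveBLAzer B/G FRET substrate.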

[5] = qHTS assay to identify small molecule antagonists of the peroxisome proliferator-activated receptor gamma (PPARg) signaling pathway - cell viability counter screen (AID 743194); note: nearly all actives have a fitted effect of over 55% in size
Outline: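 Viability was measured as CellTiter-Glo luminescence in GeneBLAzer PPARg UAS-bla HEK293H cells. These cells had been exposed 17 h at 37 C to compounds together with rosiglitazone at 50 nM final, with the beta-lactamase readout taken in the same wells.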

[6] = qHTS assay for small molecule activators of the heat shock response signaling pathway - cell viability counter screen (AID 743209); note: nearly all actives have a fitted effect of over 50% in size
Outline: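 To flag cytotoxic compounds, HSE-bla HeLa cells plated at 1500 cells/well were dosed for 5 h at 37 C, followed by the reporter FRET read and then CellTiter-Glo, with luminescence recorded 30 min after reagent addition.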

[7] = qHTS assay for small molecule activators of the heat shock response signaling pathway (AID 743210; active = well fitted activation curve with a large enough effect in the signal ratio in the repeat runs, with a control signal flat, not every such curve was filed as active; the % refers to the signal ratio; note: series mostly up to about 63 µM)
Outline: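 Compound exposure lasted 5 h at 37 C in HeLa cells carrying a heat-shock-element-driven beta-lactamase reporter. Read-out: fluorescence intensity after 2.5 h room-temperature loading with LiveBLAzer B/G FRET substrate.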

[8] = qHTS assay to identify small molecule agonists of the peroxisome proliferator-activated receptor delta (PPARd) signaling pathway - cell viability counter screen (AID 743211); note: nearly all actives have a fitted effect of over 55% in size
Outline: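 In the same wells used for beta-lactamase reporter measurement, cytotoxicity is scored by CellTiter-Glo. HEK293H PPARd-bla cells receive compound for 17 h at 37C following a 5 h settling period.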

[9] = target: Peroxisome proliferator-activated receptor delta (Homo sapiens) (UniProt Q03181); assay: qHTS assay to identify small molecule agonists of the peroxisome proliferator-activated receptor delta (PPARd) signaling pathway (AID 743212; calls by dose curve;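 note: HEK293H cells with PPARd UAS beta-lactamase reporter GeneBLAzer system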)
Outline: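 Beta-lactamase reporter readout: a ratiometric FRET signal from the LiveBLAzer substrate after 2 h at room temperature. Compound exposure at 37 °C in PPARδ-bla HEK293H cells driven by an upstream activator sequence.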

[10] = qHTS assay to identify small molecule antagonists of the peroxisome proliferator-activated receptor delta (PPARd) signaling pathway - cell viability counter screen (AID 743213); note: nearly all actives have a fitted effect of over 50% in size
Outline: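 Cytotoxicity counter screen: CellTiter-Glo luminescence read 30 min after addition, in the same wells as the reporter assay. There, PPARd UAS-bla HEK293H cells (3000/well) were treated 17 h at 37 C with compound and 300 nM L165041.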

[11] = target: Peroxisome proliferator-activated receptor delta (Homo sapiens) (UniProt Q03181); assay: qHTS assay to identify small molecule antagonists of the peroxisome proliferator-activated receptor delta (PPARd) signaling pathway (AID 743215; active = well fitted inhibition curve with a large enough effect in the signal ratio in the repeat runs, not every such curve was filed as active; the % refers to the signal ratio;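 note: cells stimulated with agonist L165041 at 300 nM final during compound exposure; series mostly up to about 62 µM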)
Outline: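 Screen format: qHTS, antagonist mode. HEK293H PPARd-bla cells received compound and 300 nM L165041 (final), 17 h, 37 C. Beta-lactamase detected via FRET substrate fluorescence, 2 h, room temperature.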

[12] = target: Bile acid receptor (Homo sapiens) (UniProt Q96RI1); assay: qHTS assay to identify small molecule antagonists of the farnesoid-X-receptor (FXR) signaling pathway (AID 743217; active = well fitted inhibition curve with a large enough effect in the signal ratio in the repeat runs, not every such curve was filed as active; the % refers to the signal ratio)
Outline: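 Quantitative HTS, beta-lactamase reporter format: FXR-UAS-bla HEK 293T cells co-treated 16 h at 37 °C with compounds and 50 uM final chenodeoxycholic acid, then read by B/G FRET fluorescence.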

[13] = qHTS assay to identify small molecule agonists of the farnesoid-X-receptor (FXR) signaling pathway - cell viability counter screen (AID 743218); note: nearly all actives have a fitted effect of over 45% in size
Outline: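 Same-well cytotoxicity check on FXR-UAS-bla HEK 293T cells: 5 h attachment, 16 h compound at 37 C, CellTiter-Glo luminescence read at room temperature after 30 min.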

[14] = target: Bile acid receptor (Homo sapiens) (UniProt Q96RI1); assay: qHTS assay to identify small molecule agonists of the farnesoid-X-receptor (FXR) signaling pathway (AID 743220; active = well fitted activation curve with a large enough effect in the signal ratio in the repeat runs, not every such curve was filed as active; the % refers to the signal ratio)
Outline: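 FXR-UAS-bla HEK 293T cells carrying a UAS-driven beta-lactamase reporter were plated for 5 h at 37C/5% CO2, then exposed to DMSO-dissolved Tox21 10K compounds for 16 h at 37C. A LiveBLAzer B/G FRET substrate was loaded for 2 h at room temperature before fluorescence reading.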

[15] = qHTS assay to identify small molecule antagonists of the farnesoid-X-receptor (FXR) signaling pathway - cell viability counter screen (AID 743221; active = well fitted cell-killing curve with a large enough effect in the repeat runs, not every such curve was filed as active; note: nearly all actives have a fitted effect of over 50% in size)
Outline: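 Here viability was scored by luminescence after CellTiter-Glo addition to wells already read for beta-lactamase. Prior treatment: compound plus CDCA (50 uM final), 16 h, 37 C, HEK 293T FXR-bla cells.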

[16] = target: Vitamin D3 receptor (Homo sapiens) (UniProt P11473); assay: qHTS assay to identify small molecule agonists of the vitamin D receptor (VDR) signaling pathway (AID 743222; calls by dose curve)
Outline: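 Using LiveBLAzer B/G FRET detection, agonism was scored in VDR-bla cells exposed overnight (16 h, 37C) to DMSO-dissolved compounds; substrate incubation was 2 h at room temperature.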

[17] = target: Vitamin D3 receptor (Homo sapiens) (UniProt P11473); assay: qHTS assay to identify small molecule antagonists of the vitamin D receptor (VDR) signaling pathway (AID 743223; active = well fitted inhibition curve with a large enough effect in the signal ratio in the repeat runs, not every such curve was filed as active; the % refers to the signal ratio)
Outline: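 Inhibition of agonist-driven VDR signalling is scored in VDR-bla cells: 3 nM final 1alpha,25-dihydroxyvitamin D3 plus compound, 16 h at 37C, then beta-lactamase detection by FRET substrate fluorescence after 2 h.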

[18] = qHTS assay for small molecule agonists of the antioxidant response element (ARE) signaling pathway - cell viability counter screen (AID 743203; calls by dose curve; note: nearly all actives have a fitted effect of over 55% in size)
Outline: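 Parallel cytotoxicity read-out for the ARE-bla screen: HepG2 reporter cells, 16 hrs with compounds, then CellTiter-Glo luminescence.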

[19] = qHTS assay to identify small molecule agonists of the vitamin D receptor (VDR) signaling pathway - cell viability counter screen (AID 743224); note: series mostly up to about 63 µM; nearly all actives have a fitted effect of over 50% in size
Outline: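 Counter screen for cytotoxicity: VDR-bla cells at 2,000 cells/well, 16 h compound exposure, then CellTiter-Glo luminescence after the beta-lactamase measurement.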

[20] = qHTS assay for small molecule agonists of the antioxidant response element (ARE) signaling pathway (AID 743202; active = well fitted activation curve with a large enough effect in the signal ratio in the repeat runs, not every such curve was filed as active; the % refers to the signal ratio)
Outline: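 After 16 hours of compound treatment at 37 C, HepG2 cells with a stably integrated ARE-driven beta-lactamase reporter were loaded 2 hours at room temperature with LiveBLAzer B/G FRET substrate and fluorescence intensity measured.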

Measured: Potency

Peroxisome proliferator-activated receptor delta (Homo sapiens), sequence (Q03181 whole entry, looked up): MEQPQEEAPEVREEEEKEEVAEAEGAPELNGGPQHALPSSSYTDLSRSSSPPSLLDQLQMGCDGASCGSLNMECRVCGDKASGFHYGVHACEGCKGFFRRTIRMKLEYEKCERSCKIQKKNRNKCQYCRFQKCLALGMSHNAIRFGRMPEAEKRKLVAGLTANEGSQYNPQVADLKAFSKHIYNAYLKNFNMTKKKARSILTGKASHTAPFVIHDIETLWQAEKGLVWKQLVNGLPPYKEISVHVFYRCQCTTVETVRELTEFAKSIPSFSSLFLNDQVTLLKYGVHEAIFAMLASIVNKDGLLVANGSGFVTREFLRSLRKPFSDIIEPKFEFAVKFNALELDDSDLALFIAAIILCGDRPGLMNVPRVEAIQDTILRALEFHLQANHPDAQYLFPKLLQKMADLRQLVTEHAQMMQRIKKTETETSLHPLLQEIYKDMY
Vitamin D3 receptor (Homo sapiens), sequence (P11473 whole entry, looked up): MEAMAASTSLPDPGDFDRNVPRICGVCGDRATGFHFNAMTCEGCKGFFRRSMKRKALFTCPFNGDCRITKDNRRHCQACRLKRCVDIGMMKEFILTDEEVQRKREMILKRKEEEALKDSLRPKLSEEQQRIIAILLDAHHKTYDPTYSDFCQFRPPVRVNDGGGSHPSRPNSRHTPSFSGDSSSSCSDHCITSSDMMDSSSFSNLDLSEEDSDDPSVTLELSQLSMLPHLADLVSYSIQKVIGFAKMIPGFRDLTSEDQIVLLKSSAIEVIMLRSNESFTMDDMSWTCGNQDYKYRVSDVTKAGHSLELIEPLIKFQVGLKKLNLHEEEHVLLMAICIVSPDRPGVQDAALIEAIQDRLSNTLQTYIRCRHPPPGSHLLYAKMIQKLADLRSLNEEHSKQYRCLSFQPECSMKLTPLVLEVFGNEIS
Peroxisome proliferator-activated receptor gamma (Homo sapiens), sequence (P37231 whole entry, looked up): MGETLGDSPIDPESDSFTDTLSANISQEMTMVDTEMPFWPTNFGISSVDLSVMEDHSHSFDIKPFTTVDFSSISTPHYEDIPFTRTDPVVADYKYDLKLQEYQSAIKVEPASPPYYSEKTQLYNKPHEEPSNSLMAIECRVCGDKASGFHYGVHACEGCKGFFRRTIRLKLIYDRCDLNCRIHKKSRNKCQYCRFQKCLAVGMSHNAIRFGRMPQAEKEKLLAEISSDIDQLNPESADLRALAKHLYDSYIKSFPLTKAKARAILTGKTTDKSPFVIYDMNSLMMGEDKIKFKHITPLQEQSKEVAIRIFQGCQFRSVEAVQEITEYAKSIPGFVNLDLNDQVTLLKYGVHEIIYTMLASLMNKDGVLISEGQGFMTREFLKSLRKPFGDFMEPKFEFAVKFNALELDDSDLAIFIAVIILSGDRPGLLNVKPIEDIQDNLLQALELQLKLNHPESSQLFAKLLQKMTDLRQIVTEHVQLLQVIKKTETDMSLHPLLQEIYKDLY
Aryl hydrocarbon receptor (Homo sapiens), sequence (P35869 whole entry, looked up): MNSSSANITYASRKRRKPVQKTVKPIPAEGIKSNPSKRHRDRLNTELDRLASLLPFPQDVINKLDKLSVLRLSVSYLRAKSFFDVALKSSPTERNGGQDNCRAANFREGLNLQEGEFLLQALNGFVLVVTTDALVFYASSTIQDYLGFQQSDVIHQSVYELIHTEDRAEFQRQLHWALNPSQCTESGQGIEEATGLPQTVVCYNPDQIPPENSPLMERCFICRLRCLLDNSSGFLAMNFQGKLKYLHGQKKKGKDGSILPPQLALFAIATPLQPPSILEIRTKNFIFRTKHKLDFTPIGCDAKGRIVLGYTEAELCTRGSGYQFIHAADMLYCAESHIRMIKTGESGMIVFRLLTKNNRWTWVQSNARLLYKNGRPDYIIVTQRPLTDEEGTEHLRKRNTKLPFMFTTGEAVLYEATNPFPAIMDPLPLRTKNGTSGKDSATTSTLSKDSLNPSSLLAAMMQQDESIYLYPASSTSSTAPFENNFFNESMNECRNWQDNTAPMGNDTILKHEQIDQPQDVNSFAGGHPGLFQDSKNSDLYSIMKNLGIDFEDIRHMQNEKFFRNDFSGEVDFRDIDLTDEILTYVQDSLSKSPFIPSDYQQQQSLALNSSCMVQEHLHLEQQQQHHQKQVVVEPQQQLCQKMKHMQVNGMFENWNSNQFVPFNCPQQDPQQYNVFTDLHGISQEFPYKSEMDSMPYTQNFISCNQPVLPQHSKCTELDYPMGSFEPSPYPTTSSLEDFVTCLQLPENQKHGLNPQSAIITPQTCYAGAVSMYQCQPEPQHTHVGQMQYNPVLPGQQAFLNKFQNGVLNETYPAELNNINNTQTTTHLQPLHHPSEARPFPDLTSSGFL
Bile acid receptor (Homo sapiens), sequence (Q96RI1 whole entry, looked up): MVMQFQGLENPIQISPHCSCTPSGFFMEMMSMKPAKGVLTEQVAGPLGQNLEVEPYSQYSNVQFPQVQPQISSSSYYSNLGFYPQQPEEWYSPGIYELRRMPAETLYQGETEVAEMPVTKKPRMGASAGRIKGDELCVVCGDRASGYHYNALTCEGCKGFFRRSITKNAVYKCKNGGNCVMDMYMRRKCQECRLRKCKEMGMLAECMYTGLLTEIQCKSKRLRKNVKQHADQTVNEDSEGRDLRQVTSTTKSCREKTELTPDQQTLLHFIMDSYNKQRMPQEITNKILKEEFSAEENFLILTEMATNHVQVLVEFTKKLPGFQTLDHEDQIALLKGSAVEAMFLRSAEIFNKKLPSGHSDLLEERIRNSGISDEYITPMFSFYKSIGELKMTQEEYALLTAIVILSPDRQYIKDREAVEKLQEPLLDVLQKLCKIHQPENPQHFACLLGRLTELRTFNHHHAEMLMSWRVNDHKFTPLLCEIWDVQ

CC(=O)CCc1ccc(OC(C)=O)cc1
not listed: [18] | [19] | [20]
inactive: all other assays above

N#CCC(=O)NN
not listed: [5] | [7] | [12] | [14] | [17] | [20]
inactive: all other assays above

CCCSSCCC
not listed: [5] | [8] | [11] | [12] | [14]
inactive: all other assays above

C/C=C(\C)C(=O)OCCc1ccccc1
not listed: [4] | [16] | [17]
inactive: all other assays above

CC(C)=CCC/C(C)=C/COC=O
not listed: [5] | [10] | [12] | [14] | [16]
inactive: all other assays above

CC(Oc1cc(Cl)ccc1Cl)C(=O)O (centres undefined)
not listed: [5] | [9] | [12] | [14] | [16] | [17] | [20]
inactive: all other assays above

O=Cc1ccccc1Cl
not listed: [5] | [9] | [10] | [11] | [20]
inactive: all other assays above

C=Cc1ccc(C(C)(C)C)cc1
not listed: [4] | [11] | [16] | [17]
inactive: all other assays above

Cc1c(NC(=O)c2cccnc2)c(=O)n(-c2ccccc2)n1C
not listed: [5] | [7] | [11] | [13] | [20]
inactive: all other assays above

C[C@]12CCC(=O)C=C1CC[C@H]1[C@@H]3CC[C@](O)(C(=O)CO)[C@@]3(C)C[C@H](O)[C@@]12F
not listed: [4] | [13] | [15]
inactive: all other assays above

O=C(O)CCCCCC(=O)O
not listed: [5] | [12] | [14] | [19] | [20]
inactive: all other assays above

COC(=O)/C=C\C(=O)O
inactive: [1] | [2] | [3] | [4] | [5] | [18] | [8] | [9] | [11] | [13] | [15]

CC1(C)Cc2cccc(N)c2O1
not listed: [5] | [6] | [7] | [11] | [13] | [19]
inactive: all other assays above
